Screening data from PubChem BioAssay.
miR-122 sensor – miR-122 Renilla sensor signal increase in Huh7, primary screen, miR-122 inhibitor project, cell-based, single point, plate reader | Huh7 miR-122 Renilla luciferase sensor, 48 h; neutral wells = 0, positive control = 100 | activation (reporter increase), % at 12.5 µM | 340,000 compounds, 0.3% hits;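 active means mean replicate activation score at least 90 and every replicate individually at or above 90; inconclusive means only one of the two criteria met; inactive means neither criterion met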;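 further: higher luciferase means less miR-122 activity so hits act as miR-122 inhibitors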
Wnt act – Wnt/beta-catenin pathway activators, primary screen, cell-based, plate reader, single point; Wnt/beta-catenin reporter cell assay, activator; activation, % at 9.35 µM; 300,000 compounds, 1.2% hits; AID 743398, 2014; in the data active means activation above about 30%, passing the limit was not always enough; inconclusive means no clear call, values can overlap the other calls;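 further: 0% = neutral control wells and 100% = positive control wells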
HIV Env fusion – inhibitors of HIV-1 Env-driven cell-cell fusion, primary screen, HeLa-JRFL effector, CEM21 target cells, luciferase. inhibition, % at 12.3 µM. 360,000 compounds, 1.1% hits;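 active means mean replicate inhibition score of at least 50 and every replicate individually at or above 50; inconclusive means only one of the two criteria met; inactive means mean below 50 and not all replicates reaching 50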;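 further: 0% = plate neutral controls and 100% = maraviroc near 300 nM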
MITF TRPM1 HTS – activators of MITF-driven TRPM1 promoter reporter, primary screen, cell-based, SK-MEL-5, luciferase, single point; AID 588334, 2011; 300,000 compounds, 0.75% hits; SK-MEL-5 TRPM1-promoter luciferase, 24 h; % of positive control, neutral wells = 0; activation, % at 12.5 µM;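 active means mean activation of at least 80% with every replicate also reaching 80%; inconclusive means mean reaches 80% but some replicate falls short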;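 further: 0% = neutral control wells and 100% = parthenolide positive control wells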
esBAF inh – Bmi1 luciferase reporter increase in mESCs, primary screen, esBAF inhibitor project, mouse ES cells, Bmi1 luciferase knock-in, single point; 24 h; 100% = twice the neutral-well signal; reporter increase, % at 12.5 µM; 350,000 compounds, 2% hits; in the data active means activation above about 40%; inconclusive means no clear call, values can overlap the other calls;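 further: 0% = median of the plate's neutral control wells and 100% = double that signal; a rise in the Bmi1 reporter signal indicates esBAF inhibition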
* marks the source's active call; other numbers are inactive results; ? = inconclusive; nt = no result given; ! = not confirmed by another sample; [ ] = dose if it differs, or a comment. Hits are enriched below; roughly 3.4% of the tested compounds scored in any of these assays.

SMILES	miR-122 sensor	Wnt act	HIV Env fusion	MITF TRPM1 HTS	esBAF inh
O=C(O)c1ccc(-c2nnc(-c3cccc(Br)c3)o2)cc1	nt	12	-35	64	71*
COCCCNC(=O)C[C@H]1C[C@@]2(C(=O)OC)C(=C[C@H](C(C)(C)C)O[C@@H]2C)N(CCC2=CCCCC2)C1=O	nt	-7	60*	nt	nt
COc1ccc(OC)c(N(CC(=O)NCCSC2CCCCC2)S(=O)(=O)c2ccccc2)c1	12	-4	58*	-4	-5
O=C(Cc1cccnc1)N[C@H]1CC[C@H](CCn2cc(Cc3ccccc3)nn2)O[C@H]1CO	nt	nt	0[16.7 µM]	nt	4
CCOC(=O)N1CCN(c2ccc(C(=O)c3ccccc3)cc2F)CC1	nt	nt	nt	18	56*
Cn1c(SCc2nc(-c3ccc(Cl)cc3)no2)nnc1-c1cccs1	44	4	83*	-2	-6
COc1ccc(/C(C)=N/Nc2nccnc2Cl)cc1	nt	29	-37	65	46*
CO[C@@H]1CN(C)C(=O)c2ccc(NC(=O)c3cc(C)on3)cc2OC[C@H](C)N(CC2CC2)C[C@@H]1C	nt	nt	nt	nt	-1
Cc1ccc(SCC(=O)NC2CCS(=O)(=O)C2)cc1C (configuration not stated)	nt	22	nt	5	-4
O=C(Nc1ccc(F)c(Cl)c1)c1cc(-c2ccco2)on1	-2	38*	13	22	-1
C[C@H](CO)N1C[C@H](C)[C@@H](CN(C)Cc2ccc(F)cc2)Oc2cc(Br)ccc2S1(=O)=O	6[16.7 µM]	nt	40[16.7 µM]	nt	3
OC(c1ccccc1)c1nc(-c2cc3ccccc3o2)cs1 (configuration not stated)	0	-1	-106	nt	47*
CCOC(=O)c1ccc(OS(=O)(=O)c2ccccc2)c(OC)c1	nt	54*	-97	?	nt
O=C(Nc1ccc(Cl)cc1)c1ccc2c(=O)n3c(nc2c1)CCCCC3	-9	1	?	nt	50*
Cc1ccc2oc3ccccc3c(=O)c2c1	-1	29	nt	101*	62*
Cc1nc(C(C)NC(=O)CCc2nnc(CCCc3ccccc3)o2)c(C)s1 (configuration not stated)	4	64*	-44	100*	70*
COc1ccc(S(=O)(=O)Nc2ccc3c(c2)CC(=O)N([C@H](C)CO)C[C@@H](C)[C@@H](CN(C)Cc2ccc(Oc4ccccc4)cc2)O3)cc1	-14[16.7 µM]	nt	2[16.7 µM]	nt	0
O=C(c1ccc(Cl)c(Cl)c1)N1CCC(=O)N([C@H](COCc2ccc(Cl)cc2)Cc2ccccc2)CC1	nt	0	-6	nt	nt
CCC(=O)N1CC[C@@H]2[C@H]1c1cc(C#Cc3cccc(OC)c3)ccc1N[C@@H]2CO	3[16.7 µM]	nt	nt	nt	0
C[C@H]1CN([C@@H](C)CO)C(=O)c2cc(NS(=O)(=O)c3ccccc3)ccc2O[C@@H]1CN(C)C(=O)Nc1ccc(C(F)(F)F)cc1	1[16.7 µM]	nt	9[16.7 µM]	nt	2
COc1ccc(S(=O)(=O)N2CCCCN3[C@H](CO)[C@H](c4ccc(C#CC(C)C)cc4)[C@H]3C2)cc1	-9[16.7 µM]	nt	nt	nt	-7
CN1C(=O)c2cc(NC(=O)C3CCOCC3)ccc2OC[C@H]2O[C@@H](CC(=O)NC3CCCC3)CC[C@@H]21	1[16.7 µM]	nt	3[16.7 µM]	nt	4
CN(C)CCN1CC(O)=C(c2nc3ccccc3s2)C1=N	-3	-1	-3	4	8
Cc1cc(SCC(=O)N2CCCC2=O)nc2ccccc12	-5	1	58*	-7	nt
Cc1cc(CNC(=O)c2cc(COc3ccc(F)c(F)c3)on2)nn1C	-5	29	-161	86*	65*
SMILES	miR-122 sensor	Wnt act	HIV Env fusion	MITF TRPM1 HTS	esBAF inh
CC(C)(C)c1ccc(-n2ncc3c2CCCC3NC(=O)CN2CCCC2=O)cc1 (configuration not stated)	nt	-6	68*	-2	-3
O=C(CSc1nnc(-c2ccccc2)c(-c2ccccc2)n1)NCc1ccco1	21	nt	-2	nt	13
CO[C@H]1CN(C)C(=O)c2cc(NC(=O)c3ccc4c(c3)OCO4)ccc2OC[C@H](C)NC[C@@H]1C	nt	nt	-3[16.7 µM]	nt	1
CCOC(=O)c1ccc2nc(Nc3nc4ccc(F)cc4s3)sc2c1	nt	-12	14	-95	nt
COc1cc(C=O)ccc1OCc1ccncc1	nt	-1	-23	-1	-2
C=CCn1c(SCC(=O)NCc2ccc3c(c2)OCO3)nc2scc(-c3ccccc3)c2c1=O	-4	-9	119*	9	-9
O=C(Nc1ccc(NC(=O)C2CC2)cn1)c1ccccc1	-4	15	10	-4	-27
Cc1c(OCC(F)(F)F)ccnc1CS(=O)c1nc2ccccc2[nH]1 (configuration not stated)	5	10	nt	44	48*!
O=C(O)c1cc(NC(=O)c2ccccc2F)cc(NC(=O)c2ccccc2F)c1	0	-1	-10	-3	-10
CC(C)C(=O)Nc1ccc2c(c1)C(=O)N(C)[C@@H]1CC[C@@H](CC(=O)O)O[C@@H]1CO2	-17[16.7 µM]	nt	-10[16.7 µM]	nt	-3
Cc1ccc(C(=O)Nc2ccccc2C(=O)O)cc1S(=O)(=O)Nc1ccccc1	92*	2	4	nt	-5
CC1(C)Cc2ccccc2-c2nnc(SCC(=O)N3CCN(c4ccccc4)CC3)n21	-4	-2	83*	-17	17
O=C(COc1ccccc1Br)c1ccc2c(c1)OCO2	nt	13	-2	58	43*
CCC(SC1=Nc2ccccc2C2=NC(CC(C)C)C(=O)N12)C(=O)Nc1ccc2c(c1)OCO2 (configuration not stated)	8	6	-91	11	51*
CO[C@@H]1CN(C)C(=O)c2cc(NC(=O)c3ccccc3F)ccc2OC[C@@H](C)N(C)C[C@@H]1C	-1[16.7 µM]	nt	1[16.7 µM]	nt	10
CCCC(=O)c1ccc(N2CCCC2)c(F)c1	-13	49*	-54	68	?
O=C1CN(C(=O)c2ccc(Br)o2)C(c2ccc(F)cc2)c2cc(Cl)ccc2N1 (configuration not stated)	17	-11	?	-3	15
CCCN1[C@H](C(=O)OC)[C@@H](CO)[C@@H]2Cn3c(ccc(-c4ccccc4OC)c3=O)[C@@H]21	-5[16.7 µM]	nt	nt	nt	-3
CC(C)CN1C(=O)c2ccc(C(=O)Nc3ccncc3)cc2C1=O	-6	0	nt	-1	4
C[C@H]1CN([C@@H](C)CO)C(=O)c2cccc(NC(=O)Nc3ccc(F)cc3)c2O[C@@H]1CN(C)C	-3[16.7 µM]	nt	nt	nt	3
COc1ccc(CN=C2Nc3ccccc3CS2)cc1	3	nt	-367	nt	61*
Cc1cccc(-n2ncc3c(NCCCO)ncnc32)c1	-3	40*	-42	65	21
Cc1ccc2oc(C(=O)Nc3cc(C)on3)c(C)c2c1	-14	43*	-141	21	37
CC(=O)Nc1ccc(NC(=O)c2oc3cc(C)c(C)cc3c2C)cc1	-3	-2	39	11	3
CCC(=O)Nc1ccc2c(c1)C(=O)N(C)[C@@H]1CC[C@H](CC(=O)NC3Cc4ccccc4C3)O[C@@H]1CO2	-2[16.7 µM]	nt	-12[16.7 µM]	nt	1
O=C(Nc1ccc(F)c(Cl)c1)c1ccc2c(=O)n3c(nc2c1)CCCCC3	-29	?	12	nt	12
C[C@@H]1CN([C@@H](C)CO)C(=O)Cc2cc(NC(=O)Cn3cnnn3)ccc2O[C@H]1CN(C)S(=O)(=O)c1ccccc1	3[16.7 µM]	nt	2[16.7 µM]	nt	-3
COC(=O)C[C@@H]1CC[C@@H]2[C@@H](COc3ccc(NC(=O)c4ccc(F)c(F)c4)cc3C(=O)N2C)O1	-8[16.7 µM]	nt	11[16.7 µM]	nt	-3
CO[C@@H]1CN(C)C(=O)c2ccc(NC(=O)C3CCC3)cc2OC[C@@H](C)N(CC2CCCCC2)C[C@@H]1C	nt	nt	14[16.7 µM]	nt	-3
COC(=O)[C@H]1C[C@@]2(O)CN(S(=O)(=O)c3ccc(C)cc3)C[C@@]2(OC(=O)NCC2CCCCC2)C[C@H]1C(=O)OC	-3	-1	nt	nt	52*
